Compound activity: PubChem BioAssay, National Center for Advancing Translational Sciences (NCATS)
An excerpt weighted towards active compounds, which were near 19% of everything screened.
DT40 TDP1 CPT = growth inhibition of DT40 Tdp1-/-;hTDP1 cells with camptothecin (screen for TDP1 inhibitors) | Potency, µM (top dose mostly 46.2 µM), without a hit: at the highest dose activity change, negative = growth inhibition, usual class: inhibitors | chicken DT40 Tdp1-/-;hTDP1 cells + 20 nM CPT, ATP luminescence, 48 h | actives 12% (n = 420,000) | AID 686979; note: potency is the fitted concentration of half-maximal effect; nearly all actives have a fitted effect of over 55% in size
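Cell growth measured by CellTiter-Glo luminescence after a minimum 48 h, 37 C compound exposure with 20 nM CPT in Tdp1-knockout DT40 cells stably expressing hTDP1, seeded 400/well; qHTS titration format.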
TDP1 cell noCPT = qHTS for Inhibitors of human tyrosyl-DNA phosphodiesterase 1 (TDP1): qHTS in cells in absence of CPT. actives 15% (n = 420,000). DT40 Tdp1-/- hTDP1 cells, no CPT, ATP luminescence, 48 h. AID 686978, 2013. Potency, µM (titrated, usually from 46.2 µM), inactives show at the highest dose activity change, negative = growth inhibition, hits mostly inhibitors; note: potency is the fitted concentration of half-maximal effect; nearly all actives have a fitted effect of over 55% in size
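Luminescent ATP content (CellTiter-Glo) served as the growth readout. Knockout chicken DT40 cells expressing human TDP1 were exposed to compounds without camptothecin for a minimum 48 hr at 37 °C.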
IL-1B inflam inh = inflammasome signaling inhibition, IL-1 beta readout | activity change, % at 57.5 µM | actives 4.7% (n = 360,000) | THP-1 LPS/ATP IL-1B secretion, AlphaLISA, 16 h; hits give low values; in the data active = activity change below about -50%; inconclusive = mostly about -30% to -49%
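Secreted IL-1B measured by AlphaLISA bead assay after 16 h compound exposure of THP-1 cells; compounds (final up to 57.5 uM) added 1 h before LPS (250 ng/mL) and ATP (1.25 mM) stimulation; lower signal means less secretion.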
ELG1 DNA repair = ELG1-dependent DNA repair inhibition; HEK293T ELG1-luciferase reporter, luminescence, 16 h; DNA damage induced by 5-fluorouridine; Potency, µM (doses to about 46.1 µM), inactives show top-dose activity change, negative = inhibition, actives largely listed as inhibitors; actives 2.3% (n = 330,000); AID 504467; note: potency is the fitted concentration of half-maximal effect; nearly all actives have a fitted effect of over 55% in size
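Overnight (16 hr) co-exposure of 2,000 cells/well to 5-fluorouridine and compound at 37 °C preceded detection. Luciferase was quantified via ONE-Glo luminescence; loss of signal denotes inhibition.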
HT1080 IDH1KD tx = toxicity to HT-1080 IDH1 knockdown cells (counter line); HT-1080 IDH1 knockdown viability, ATP luminescence, 48 h; Potency, µM (series often up to 46.1 µM), for the others: at the highest dose activity, negative = toxicity, actives largely listed as cytotoxic; actives 2% (n = 360,000); AID 686971;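 note: potency is the fitted concentration of half-maximal effect; 0% = DMSO wells and -100% = cell-free medium wells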
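HT-1080-IDH1KD cells (IDH1 knocked down), 750/well in RPMI with 5% FBS, treated with compound 48 h at 37 degrees C. Viability by CellTiter-Glo luminescence, normalised to DMSO and no-cell wells; concentration-response curves classed.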
HT1080NT lethal = kills 2HG-producing HT-1080-NT fibrosarcoma cells. HT-1080-NT fibrosarcoma viability, CellTiter-Glo ATP luminescence, 48 h. Potency, µM (doses to about 46.1 µM), without a hit: at the top dose activity, negative = less viability, usual class: cytotoxic. actives 1.6% (n = 360,000);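 note: NT is the 2HG producing partner of a matched IDH1 knockdown line; potency is the fitted concentration of half-maximal effect; 0% = DMSO-treated cells and -100% = media-only wells without cells; nearly all actives have a fitted effect of over 55% in size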
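Viability of the 2HG-overproducing fibrosarcoma line after 48 hours of compound exposure at 37 degrees C was determined by luminescence with CellTiter-Glo, and concentration-effect curves were then fitted and categorized.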
* = called active by the depositor; ? = inconclusive; · = no result given. Unless noted, calls come from the whole dose curve; as a rule, active = well fitted curve in the direction sought with a large enough effect; inconclusive = small, poorly fitted or top-dose-only effect, or another doubt; inactive = no such curve, though single readings can be large; an effect the other way counts as inactive or inconclusive. Unless noted, % is set by controls: 0 for no effect and ±100 for the full control effect.

SMILES | DT40 TDP1 CPT | TDP1 cell noCPT | IL-1B inflam inh | ELG1 DNA repair | HT1080 IDH1KD tx | HT1080NT lethal
COC(=O)c1ccc(/C=C/c2c(-c3ccsc3)oc3ccc(N4CCOCC4)cc23)cc1 | 18µM* | ? | 37 | -2% | 0% | 2%
COc1ccc(CNS(=O)(=O)c2c(C(=O)N3CCCCC3)c(C)n(C)c2C)cc1 | -4% | 2% | 2 | 23% | 6% | 3%
COC(=O)CN1C(=O)C(O)(CC(=O)c2ccc(Cl)cc2)c2ccccc21 (stereo not given) | ? | ? | 17 | -2% | 1% | ?
COCCNC(=O)c1cccc(Nc2nc(-c3ccccc3)c3cc(Cl)ccc3n2)c1 | 15µM* | 9.2µM* | -52* | 21µM* | ? | -23%
CCc1ccccc1NS(=O)(=O)Cc1ccccc1 | 22% | 17% | -7 | 2% | 6% | 19%
Cc1ccc(CN2CCC2(C)C(=O)NC2CCc3ccccc32)cc1 (stereo not given) | ? | 23µM* | 1 | · | -22% | -17%
Cc1cc(C)c2c(=O)n3c(nc2c1)C(Cc1ccccc1)NC(=O)c1cccnc1-3 (stereo not given) | ? | 21µM* | -26 | · | ? | -27%
CC(C)NC(=O)CN(Cc1ccc(F)cc1)C(=O)CCC(=O)Nc1nccs1 | -17% | -10% | -4 | 17% | -7% | 0%
CC(C)Cn1c(=O)c2ccccc2n2c(CCC(=O)N3CCN(c4ccccc4)CC3)nnc12 | ? | 16µM* | · | · | · | ·
COc1cc2c(cc1O)C(Cc1ccc(O)cc1)[N+](C)(C)CC2 (stereo not given) | 6% | -3% | · | · | · | ·
Cc1ccc2c(=O)cc(C(=O)Nc3sc4c(c3C(N)=O)CCCC4)oc2c1 | -21% | -5% | · | · | · | ·
Cc1ccc(C(=O)NCc2ccncc2)cc1S(=O)(=O)Nc1cccc(C)c1C | -10% | 5% | 6 | 11% | -5% | -11%
CC(C)(C)C1CCc2c(sc(N)c2C(N)=O)C1 (stereo not given) | 23µM* | 18µM* | -64* | ? | 1% | ?
COC(=O)Cn1c(=NC(=O)c2cc(OC)cc(OC)c2)sc2cc(OC)ccc21 | ? | ? | 18 | ? | 13% | 5%
C(=C\c1ccccc1)/CN1CCN(C(c2cc3ccccc3o2)c2nnnn2C2CCCC2)CC1 (stereo not given) | ? | ? | -20 | · | 12% | 16%
COc1cccc(CNCc2ccc(OC)cc2OC)c1 | ? | ? | -57* | -6% | -4% | 2%
Cc1nc2cnc(Oc3ccccc3)nc2n(CCC#N)c1=O | -7% | -11% | · | · | · | ·
C[C@H]1CN([C@@H](C)CO)C(=O)CCCn2cc(nn2)CO[C@@H]1CN(C)C(=O)Nc1ccccc1F | -11% | ? | 22 | · | 14% | 16%
CC(=O)c1cccc(NC(=O)Nc2nc(C)cc(C)n2)c1 | -2% | 3% | -28 | 6% | ? | 16%
CCOC(=O)N1CCC(n2c(SCC(=O)NCc3ccco3)nc3ccsc3c2=O)CC1 | 23µM* | 18µM* | 33 | ? | -3% | 8%
Cc1cccc(C)c1NC(=O)c1cc(S(N)(=O)=O)c(Cl)cc1O | 4% | 0% | · | · | · | ·
CC(C)c1cccc(-c2csc(C(C)(O)c3ccccc3)n2)c1 (stereo not given) | ? | 23µM* | -12 | · | ? | ?
CCOC(=O)c1[nH]c2ccc(F)cc2c1NC(=O)c1ccccc1C(=O)O | 7% | -1% | 7 | ? | 6% | 11%
CCOc1cc(NC(=O)c2ccco2)c(OCC)cc1NC(=O)COc1ccccc1C | 4.6µM* | 4.1µM* | -10 | · | 2% | 6%
COc1ccc(OCc2nn3c(-c4ccco4)nnc3s2)cc1 | ? | ? | -5 | -9% | -3% | -3%
SMILES | DT40 TDP1 CPT | TDP1 cell noCPT | IL-1B inflam inh | ELG1 DNA repair | HT1080 IDH1KD tx | HT1080NT lethal
Cc1nn(Cc2ccc(F)cc2)c(C)c1NC(=O)CCCn1nc([N+](=O)[O-])cc1C | -2% | 24% | 22 | -8% | -1% | 17%
Cn1c(=O)c(-c2cc(F)cc(F)c2)nc2cnc(N3CCOCC3)nc21 | 3% | 23% | · | · | · | ·
Cc1cc(C)c(S(=O)(=O)Oc2ccccc2[N+](=O)[O-])c(C)c1 | 21µM* | 18µM* | -4 | · | ? | ?
CCNC(=O)CN(CCc1ccccc1)S(=O)(=O)c1ccc(OC)cc1 | ? | -28% | -5 | 1% | 10% | -6%
Cc1ccc(S(=O)(=O)Nc2ccc(-c3ccc(N4CCCCCC4)nn3)cc2)cc1C | 2.9µM* | -49% | · | · | · | ·
CCCC1CCc2c(sc(N)c2C(N)=O)C1 (stereo not given) | 16µM* | 21µM* | -9 | -2% | 20% | 11%
CC(=O)Oc1cc2c(c(C)c1OC(C)=O)CC=C1[C@]3(C)CC[C@]4(C)CC[C@@](C)(C(=O)O)CC4[C@]3(C)CC[C@]12C (stereo not given in full) | 3.7µM* | 4.6µM* | · | · | · | ·
CCCN(C)C1CN(Cc2cn(Cc3ccc(C)cc3)nn2)S(=O)(=O)C1 (stereo not given) | -12% | -20% | -3 | · | 2% | 0%
Cc1ccc(F)cc1NC(=O)CSc1nnc(CNC(=O)c2ccco2)n1C | -19% | -8% | 20 | -4% | -9% | -5%
COc1ccc(OCc2cc(C(=O)N3CCCC(CO)C3)no2)c2ccccc12 (stereo not given) | ? | 15µM* | -12 | ? | 0% | -12%
CCOc1ccc(NC(=O)c2c(N)n(C)c(=O)[nH]c2=O)cc1 | 0% | -5% | -10 | · | 9% | 11%
CCOc1ccccc1NC(=O)c1ccc(OCC)c([N+](=O)[O-])c1 | ? | -29% | 3 | 1% | 2% | -2%
COC(=O)N1C(=O)[C@](CC(C)C)(c2ccccc2)N1C(=O)OC | 21µM* | 16µM* | · | ? | -4% | 5%
[N-]=[N+]=NC[C@H](Cc1ccccc1)N1CC[C@@H](NC(=O)OCc2ccccc2)CCC1=O | ? | 16µM* | 18 | ? | -6% | -7%
COC1=C(Br)C(=O)c2ncccc2C1=O | 0.52µM* | 0.58µM* | -14 | · | 8.2µM* | -22%
